Test results reported in PubChem BioAssay AID925 (National Center for Advancing Translational Sciences (NCATS), 2007).
Values joined by “and” are separate entries in the source; they are usually repeats but may differ in a detail not shown here. Equal values may be shown once. Among all 65,000 compounds or so, about 40 (0.06%) were called active. This excerpt belongs to a sample that is enriched for actives. Unmarked numbers belong to inactive results. Calls come from the whole dose curve; as a rule, active = well fitted activation curve with a large enough effect; inconclusive = small, poorly fitted or top-dose-only effect; inactive = flat fitted curve, though single readings scatter.
Potency is the fitted concentration of half-maximal effect.

Experiment: qHTS Assay for Modulators of Hemoglobin Beta Chain Splicing; for activation: 0% is about no effect
Details: HBB splicing reporter cell assay, EGFP reporter with mutant IVS2-654 intron; Potency: activation; series mostly up to 46.1 µM; activation: at the top concentration
Source text: NIH Chemical Genomics Center [NCGC]
NIH Molecular Libraries Screening Centers Network [MLSCN]
PI Name: Dr. Ryszard Kole
Modulation of Alternative Splicing as Therapy
Abnormal splicing is associated with a number of diseases, including cancer and genetic diseases such as cystic fibrosis, muscular dystrophy and beta-thalassemia. Alteration of disease associated splicing patterns provides a promising target for treatment. […] Mutations in the second intron of the beta-globin gene at positions are clinically relevant and cause mis-splicing which results in an out of frame gene product.
EGFP-654 and 705 HeLa Cells as screen system.
HeLa cell lines were stably transfected with a construct in which the EGFP (enhanced green fluorescent protein) cDNA was interrupted by the second intron of the beta-globin gene (IVS2-654). The ISV2 intron contains mutations which cause mis-splicing of EGFP and premature termination of EGFP which results in a nonfluorescent protein product. […] Expression of the transgene was driven by the CMV promoter. We concluded that a low molecular weight compound, which restored correct splicing of intron 2 would also generate functional EGFP protein, resulting in a fluorescent signal. Thus, the HeLa cells that express the EGFP-654 construct can be used for high throughput screening of a chemical library.
NCGC Assay Protocol Summary:
High Throughput Screening. Freshly thawed HeLa EGFP-654 cells were seeded in 5 ul of optimem media (Invitrogen) containing 2 % fetal calf serum (Hyclone) and 1x penicillin/streptomycin (Invitrogen) at a concentration of 500 cells per well in 1536-well plates. Cells were incubated overnight at 37C in 5% CO2. The next day, cells were treated with DMSO, 500 nM antisense ISV2 654 PNA control oligo, or library compound and allowed to grow at 37C in 5% CO2 for 2 days. The PNA oligo blocked the mutation site in the intron and allowed proper (wild type) splicing to occur, resulting in full length EGFP expression and also allowed for optimization of the assay parameters. Plates were read in the Acumen Explorer (TTP Labtech) using 488 nm laser excitation and 500-520 nm emission PMT filter in a 1 x […] capture mode. Fluorescnet Fluorescent objects ranging in size from […] were measured and the total peak GFP intensity for each well was used for data analysis.
Keywords: Thalassemia, beta-thalassemia, beta-globin, EGFP, ISV2 654, ISV2 705, SSO, PNA, antisense, splicing, MLSMR, MLSCN, NIH Roadmap, qHTS, NCGC
With `Oc1cc2c(cc1O)CN(C(=S)NCCc1ccc(Cl)cc1)CCC2` the “activation” value was -4.89%. In the case of `COC(=O)[C@@]1(Cc2ccc(F)cc2)[C@H]2c3cc(C(=O)N(C)C)n(CCc4c[nH]c5ccc(OC)cc45)c3C[C@H]2CN1C(=O)c1ccccc1`, the “activation” value is reported as 0.012%. For `COCCn1c(=O)c(-c2cc(F)cc(F)c2)nc2cnc(N3CCNCC3)nc21`, the “activation” value was -0.701%. In the case of `COC(=O)NC(c1ccccc1)[C@]1(C(C)=O)CCCC1=O` (some centres undefined), the “activation” value is reported as 0.441% [at 9.22 µM, normalised to 500 nM splice-correcting PNA]. For `COC(=O)C1(Cc2ccccc2)C=C2C(=C(C)C(=O)C2C)CN1` (centres undefined), the “activation” value was -0.49%. For `CO[C@H]1COC(=O)CCC[C@@H](C)[C@H](OC)COC(=O)[C@@H](C)NC(=O)C/C=C\[C@@H]1C`, the activation was 1.62% [at 9.22 µM, normalised to 500 nM splice-correcting PNA]. In the case of `CC1=C(C(=O)OCc2ccccc2)C(c2ccc(C(F)(F)F)cc2)NC(=O)N1CCCCCC(=O)O` (centres undefined), the “activation” value is reported as -0.181%. In the case of `COc1ccc2[nH]cc(CCNc3cc(-c4ccccc4CN(C)C)ncn3)c2c1`, the “activation” value is reported as -1.5%. For `COc1ccc(CNc2ncncc2-c2ccccc2OC)c(OC)c1`, the “activation” value was -2.4%. With `Clc1ccc(C(c2ccc(Cl)cc2)n2cc[n+](C[C@@H](OCc3ccc(Cl)cc3Cl)c3ccc(Cl)cc3Cl)c2)cc1` the “activation” value was -0.247%. In the case of `CC(C)NC(=O)N1CCCC2(CCN(C(=O)c3cccn3C)CC2)C1`, the “activation” value is reported as 2.69%. With `Brc1cc(Br)c(Oc2cc(Br)c(Br)cc2Br)cc1Br` the “activation” value was -0.0225%. In the case of `CS(=O)(=O)N1CCC2(CC1)CN(c1ccncc1)C2`, the “activation” value is reported as 3.52%. In the case of `CO[C@H]1COC(=O)[C@@H](C)NC(=O)C/C=C\[C@@H](C)[C@H](OC)COC(=O)C/C=C\[C@@H]1C`, the activation is reported as 0.0576% [at 9.22 µM, normalised to 500 nM splice-correcting PNA]. In the case of `COc1ccc(Br)c2c1C[C@H](C(=O)O)CC2`, the activation is reported as 3.18% [at 9.22 µM, normalised to 500 nM splice-correcting PNA]. With `Nc1ccc2c3c(cccc13)C(=O)NC2=O` the Potency was 31.6 µM (active). In the case of `O=S(=O)(O)c1ccc(O)c2ncccc12.O=S(=O)(O)c1ccc(O)c2ncccc12.[Zn]`, the “activation” value is reported as 0.245% [at 9.22 µM, normalised to 500 nM splice-correcting PNA]. In the case of `Cc1cc(Cl)ccc1OCC(=O)Oc1c(Cl)c(Cl)c(Cl)c(Cl)c1Cl`, the activation is reported as 0.153% [at 9.22 µM, normalised to 500 nM splice-correcting PNA]. In the case of `CCOC(=O)[C@]1(C(/C=C/c2ccco2)NC(=O)OC)CCCC1=O` (some centres undefined), the activation is reported as 0.739% [at 9.22 µM, normalised to 500 nM splice-correcting PNA]. With `CCn1ccnc1C[C@@H]1COc2ccccc2O1` the “activation” value was 1.64%. In the case of `COC(=O)N1CCC2(CCCN(c3ccncc3)C2)CC1`, the “activation” value is reported as -1.2%. With `O=C(Cl)c1ccccc1[N+](=O)[O-]` the “activation” value was -0.267%. In the case of `COC(=O)N1CCC2(CCCN(Cc3ccccc3OC)C2)CC1`, the “activation” value is reported as -1.36%. With `NC1(C(=O)OCc2ccccc2)CCCC1` the activation was 1.82% [at 9.22 µM, normalised to 500 nM splice-correcting PNA]. For `CCN(CC)CCCCn1c(-c2ccccc2)nc2c(N3CCOCC3)nc(C)nc21`, the “activation” value was -0.944%. With `O=C(O)/C(=C/c1c(C(=O)O)[nH]c2cc(Cl)cc(Cl)c12)c1ccccc1` the “activation” value was -0.728%. With `Oc1ccc(O)c2c(O)cccc12` the “activation” value was -0.446%. For `CC(=O)OCC1OC(C#CCCCc2ccccc2)C=CC1OC(C)=O` (centres undefined), the activation was -0.748% [at 9.22 µM, normalised to 500 nM splice-correcting PNA] and 1.62% [at 9.22 µM, normalised to 500 nM splice-correcting PNA]. In the case of `CC(=O)CC(C)C`, the “activation” value is reported as -0.025%. For `COC(=O)[C@@]1(Cc2ccc(F)cc2)[C@H]2c3cc(C(=O)N4CCCC4)n(C[C@H](O)CO)c3C[C@H]2CN1C(=O)c1ccccc1`, the “activation” value was -0.241%. For `O=C(O)CCCCC(=O)O`, the “activation” value was -0.164%. With `O=C1OCCC=C1[C@@H](O)CCc1ccccc1` the activation was 3.64% [at 9.22 µM, normalised to 500 nM splice-correcting PNA]. In the case of `CC(C)(C)[Si](OCC[C@@H]1C[C@@]1(C)[C@@H](NP(=O)(c1ccccc1)c1ccccc1)c1ccccc1)(c1ccccc1)c1ccccc1`, the “activation” value is reported as -1.23%. For `COc1ccccc1-c1cc(NCc2cccs2)ncn1`, the “activation” value was 0.429%. For `CC(=O)OCC(COC(C)=O)OC(C)=O`, the “activation” value was 1.19%. In the case of `Cc1nc2cnc(N3CCNCC3)nc2n(Cc2ccc(F)cc2)c1=O`, the “activation” value is reported as -0.46%. For `Cc1c(NC(=O)c2cccnc2)c(=O)n(-c2ccccc2)n1C`, the activation was -1.86% [at 20.6 µM, normalised to 500 nM splice-correcting PNA]. With `O=C(c1ccncc1)N1CCC2(CCCN(C(c3ccccc3)c3ccccc3)C2)CC1` the “activation” value was 0.276%. With `CCN1C(=O)c2cccc3c(N)ccc1c23` the “activation” value was -0.679%. For `CC(C)CC1(C(=O)NCc2ccccn2)C=CCN1C(=O)c1ccccc1` (centres undefined), the “activation” value was -0.315%. In the case of `CC(=O)OCC1OC(C#Cc2ccccc2Cl)C=CC1OC(C)=O` (centres undefined), the activation is reported as 2.13% [at 9.22 µM, normalised to 500 nM splice-correcting PNA]. With `Cc1cc(C)cc(N)c1` the “activation” value was -0.0718%. With `Nc1ccccc1N` the “activation” value was 1.59%. In the case of `COC(=O)[C@@H]1CC[C@H](C)[C@@H](c2ccc(C)cc2)N1C(=O)c1ccc(/C=N\OC[C@@H](O)COCc2ccco2)cc1`, the activation is reported as -0.0134% [at 9.22 µM, normalised to 500 nM splice-correcting PNA]. With `COC(=O)[C@@]1(Cc2ccccc2)[C@H]2c3cc(C(=O)N(C)C)n(CCSCCO)c3C[C@H]2CN1C(=O)c1ccccc1` the “activation” value was -0.366%. With `CC(=O)Oc1ccccc1C(=O)Nc1ncc([N+](=O)[O-])s1` the “activation” value was -1.69%. For `CN(C)C(=O)c1ccc(-c2cncnc2NC2CCNCC2)cc1`, the “activation” value was -0.451%. For `O=C1C[C@@H](O)[C@@H](O)[C@H]2[C@@H]3C(=O)N(Cc4ccc5c(c4)OCO5)C(=O)[C@@H]3CC[C@H]12`, the activation was 3.01% [at 9.22 µM, normalised to 500 nM splice-correcting PNA] and 2.86% [at 9.22 µM, normalised to 500 nM splice-correcting PNA]. With `O=C(Nc1cccc(F)c1)N1CC2(CCN(C(=O)c3cnccn3)CC2)C1` the “activation” value was -0.736%. In the case of `CCNC(=S)NCC`, the “activation” value is reported as -0.328%. For `O=C(c1csnn1)N1CCC[C@@]2(CCN(Cc3nccs3)C2)C1`, the “activation” value was 1.83%. With `N#CCCn1c(=O)c(-c2cc(F)cc(F)c2)nc2cnc(Oc3ccccc3)nc21` the “activation” value was -1.62%. For `CN(C)CCCn1c2ccccc2c2cnccc21`, the activation was 4.04% [at 9.22 µM, normalised to 500 nM splice-correcting PNA]. With `C[C@@H]1O[C@@H](O[C@@H]2[C@@H](O)[C@H](OCCc3ccc(O)c(O)c3)O[C@H](CO[C@@H]3O[C@H](CO)[C@@H](O)[C@H](O)[C@H]3O)[C@H]2OC(=O)/C=C/c2ccc(O)c(O)c2)[C@H](O)[C@H](O)[C@H]1O` the activation was “inactive”. In the case of `COc1ccc(/C=C/NC(=O)Cc2ccc(OC)c(OC)c2)cc1`, the activation is reported as 1.47% [at 9.22 µM, normalised to 500 nM splice-correcting PNA] and 0.37% [at 9.22 µM, normalised to 500 nM splice-correcting PNA]. With `CCCn1c(-c2ccc(F)cc2)nc2c(NC3CCN(Cc4ccccc4)C3)nc(C)nc21` (centres undefined) the “activation” value was -0.408%. In the case of `CNC(=O)C1(C)C=CC2(CCCCC2)N1C(C)=O` (centres undefined), the “activation” value is reported as -1.62%. For `ClC(Cl)(Cl)C(N1CCN(c2ccccc2)CC1)N1CCN(c2ccccc2)CC1`, the activation was 3.1% [at 9.22 µM, normalised to 500 nM splice-correcting PNA]. For `O=C(c1ccc([N+](=O)[O-])cc1)[C@@H](Br)[C@@H](Br)c1ccnc2ccccc12`, the “activation” value was 0.675% [at 9.22 µM, normalised to 500 nM splice-correcting PNA]. With `COc1ccc(COC(=O)N/N=C2/C[C@@H](O)[C@@H](O)[C@@H]3[C@@H]4C(=O)N([C@@H](C)c5ccccc5)C(=O)[C@H]4CC[C@@H]23)cc1` the activation was 0.743% [at 9.22 µM, normalised to 500 nM splice-correcting PNA]. With `O=C(c1ccco1)N1CCC[C@@]2(CCN(c3ccccc3)C2)C1` the “activation” value was -0.234%. In the case of `CCNc1ncc2nc(CCc3ccccc3)c(=O)n(-c3ccc(OC)cc3)c2n1`, the “activation” value is reported as 9.49%. In the case of `CC(C)CN1CCc2nc(-c3ccccc3)c3c(c2C1)COC(C)C3` (centres undefined), the activation is reported as 2% [at 9.22 µM, normalised to 500 nM splice-correcting PNA]. In the case of `COCCNc1ncnc2ccc(-c3cccnc3)cc12`, the “activation” value is reported as -0.174%. With `O=C(O)c1nccnc1C(=O)Nc1ccc(Br)cn1` the “activation” value was -1.21%. In the case of `Cc1cc(C(=O)O)ccc1[N+](=O)[O-]`, the “activation” value is reported as 0.443%. With `Oc1c(Br)cc(CN(Cc2cc(Br)c(O)c(Br)c2)C2CCCCC2)cc1Br` the activation was 1.47% [at 9.22 µM, normalised to 500 nM splice-correcting PNA]. For `Cc1c(O)c(Br)c(C)c(O)c1Br` (tested in a mixture with another compound), the activation was 3.36% [at 9.22 µM, normalised to 500 nM splice-correcting PNA]. With `COc1cc([C@H]2c3cc4c(cc3[C@@H](O[C@@H]3O[C@H]5CO[C@@H](C)O[C@]5(O)C[C@H]3O)[C@@H]3COC(=O)[C@H]23)OCO4)cc(OC)c1O` the “activation” value was 0.795%. For `Cc1cccc(Br)c1`, the “activation” value was 1.71%. With `O=C(O)[C@H](CCc1ccccn1)c1ccccc1` the “activation” value was 1.34% [at 9.22 µM, normalised to 500 nM splice-correcting PNA]. With `COc1ccc(/C=C/NC(=O)c2ccc(OC)cc2)cc1` the activation was 0.0031% [at 9.22 µM, normalised to 500 nM splice-correcting PNA]. For `O=C(O)[C@@H](S)[C@H](S)C(=O)O`, the activation was -1.17% [at 9.22 µM, normalised to 500 nM splice-correcting PNA]. In the case of `Cn1c(=O)n2n(c1=O)[C@H]1[C@H](O)[C@H]3O[C@H]3C(=O)[C@H]1CC2`, the activation is reported as 0.301% [at 9.22 µM, normalised to 500 nM splice-correcting PNA].
